{"source": "PubChem BioAssay (EPA / NIEHS)", "note": "Inconclusive results are not listed. Calls of active or inactive are those of the source. How the source made its calls: active means hit-call score of the fitted dose curve at least 0.9, where 1 is the maximum; inconclusive means response in the unintended direction; inactive means score below 0.9."}
{"read-out": "Broad substrate specificity ATP-binding cassette transporter ABCG2 (Homo sapiens) (UniProt Q9UNQ0)", "experiment": "CLD_ABCG2_48hr: CellzDirect (CLD) Gene Expression Assay for ABC Transporter (ABCG2) at 48 hours (AID 2283704);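 on AC50: potency for induction of ABCG2 mRNA above the DMSO baseline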", "method": "CLD_48hr is a cell-based, multiplexed-readout assay that uses hepatocyte, a human liver primary cell, with measurements taken at 48 hours after chemical dosing in a 96-well plate.CLD_ABCG2_48hr is one of 16 assay component(s) measured or calculated from the CLD_48hr assay. It is designed to make measurements of mRNA induction, a form of inducible reporter, as detected with chemiluminescence signals by Quantitative Nuclease Protection Assay (qNPA) technology.Data from the assay component CLD_ABCG2_48hr was analyzed at the endpoint, CLD_ABCG2_48hr, in the positive analysis fitting direction relative to DMSO as the negative control and baseline of activity. Using a type of inducible reporter, gain-of-signal activity can be used to understand changes in the reporter gene as they relate to the gene ABCG2. Furthermore, this assay endpoint can be referred to as a primary readout. To generalize the intended target to other relatable targets, this assay endpoint is annotated to the transporter intended target family, where subfamily is ABC transporter.\nHuman hepatocyte cultures were treated daily for two consecutive days with fresh dosing solutions containing appropriate concentrations of the 320 ToxCast chemicals (chemical identities were blinded to CellzDirect and other ToxCast collaborators), vehicle control (0.2% DMSO), and positive control inducers as summarized in Table 1. Due to the large number of treatment groups and chemicals examined, the ToxCast chemicals were divided into two groups (spanning two independent cultures of hepatocytes from separate donor preparations (Hu778: ToxCast plates 1 and 2; Hu776: ToxCast plates 3 and 4). Each preparation of human hepatocyte cultures was treated with respective vehicle control, medium only control, set of six positive controls/reference chemicals for the five hepatic receptor pathways, and a subset of eight of the ToxCast chemicals (indoxacarb, pyrithiobac-sodium, norflurazon, cyhalofop-butyl, methomyl, thiram, acetochlor, and propiconazole). These replicate data, coupled with internal replicates designed within the blinded ToxCast chemical library, provided additional data to evaluate interindividual differences between hepatocyte preparations and their potential impact on chemical profiles.Cell morphology and integrity were evaluated using phase-contrast microscopy as an indicator of hepatocyte cell health (Tyson & Green, 1987). Cultures for each treatment group (i.e., media, vehicle [0.2% DMSO], positive control inducers [multiple concentrations], and the ToxCast chemicals [multiple concentrations]) were observed and cell morphology was assessed relative to vehicle control cultures at each harvest time point (0, 6, 24, or 48 h). […] Images were evaluated at the conclusion of the study to assess changes in cell integrity and account for the effects of chemical exposure on uncharacteristic changes in concentration-dependent gene expression profiles. The results from these determinations of apparent cytotoxicity were annotated (yes/no) alongside the corresponding qNPA data for reference.At the conclusion of each treatment period, hepatocyte cultures (96-well) were washed with 1 volume of HBSS, lysed by addition of 25 ul ArrayPlate lysis buffer (HTG, Tucson, AZ), and 70 ul/well of Denaturation Oil, denatured by incubation at 95C for 10 min, and frozen at approximately -70C until analysis by nuclease protection assay (qNPA) (Roberts et al., 2007). For qNPA analysis, cell lysates were thawed at 50C for approximately 30 min, qNPA probes were added, and samples were incubated at 95C for 10 min to begin the detection process by denaturing the target RNA, dissociating the duplexes and secondary structure hybridization. At the conclusion of the hybridization period, S1 nuclease reagent was added to each sample to digest all nonprotected nucleotides at 50C for 60-90 min. […]"}
{"smiles": "CCCC1COC(Cn2cncn2)(c2ccc(Cl)cc2Cl)O1", "note": "(stereo not given)", "outcome": "inactive"}
{"smiles": "C#CCOS(=O)OC1CCCCC1Oc1ccc(C(C)(C)C)cc1", "note": "(stereo not given)", "outcome": "inactive"}
{"smiles": "CS/C(C)=N/OC(=O)N(C)SN(C)C(=O)O/N=C(\\C)SC", "outcome": "inactive"}
{"smiles": "CCCCOC(=O)c1ccccc1C(=O)OCCCC", "outcome": "inactive"}
{"smiles": "COc1nc(C)nc(NC(=O)NS(=O)(=O)c2ccccc2Cl)n1", "outcome": "inactive"}
{"smiles": "CCCN(CCC)c1c([N+](=O)[O-])cc(S(N)(=O)=O)cc1[N+](=O)[O-]", "outcome": "inactive"}
{"smiles": "OC(c1ccc(Cl)cc1)(c1cncnc1)c1ccccc1Cl", "note": "(stereo not given)", "AC50": "33.4 µM (active)"}
{"smiles": "CNC(=S)S", "outcome": "inactive"}
{"smiles": "CCOc1cc(Oc2ccc(C(F)(F)F)cc2Cl)ccc1[N+](=O)[O-]", "outcome": "inactive"}
{"smiles": "C=CCC1=C(C)C(OC(=O)C2C(C=C(C)C)C2(C)C)CC1=O", "note": "(stereo not given)", "outcome": "inactive"}
{"smiles": "CC(C)C1(C)N=C(c2nc3ccccc3cc2C(=O)O)NC1=O", "note": "(stereo not given)", "outcome": "inactive"}
{"smiles": "CC(C)Oc1cc(-n2nc(C(C)(C)C)oc2=O)c(Cl)cc1Cl", "outcome": "inactive"}
{"smiles": "CC(C)(C)c1ccc(CSc2cnn(C(C)(C)C)c(=O)c2Cl)cc1", "outcome": "inactive"}
{"smiles": "CCOC(=O)CC(SP(=S)(OC)OC)C(=O)OCC", "note": "(stereo not given)", "outcome": "inactive"}
{"smiles": "N#Cc1nn(-c2c(Cl)cc(C(F)(F)F)cc2Cl)c(N)c1S(=O)C(F)(F)F", "note": "(stereo not given)", "AC50": "31.6 µM (active)"}
{"smiles": "COc1nc(C)nc(NC(=O)NS(=O)(=O)c2ccccc2CCC(F)(F)F)n1", "outcome": "inactive"}
{"smiles": "Fc1ccc(Oc2ccnc3cc(Cl)cc(Cl)c23)cc1", "outcome": "inactive"}
{"smiles": "O=C(O)COc1nc(Cl)c(Cl)cc1Cl", "outcome": "inactive"}
{"smiles": "Cc1c(F)c(F)c(COC(=O)C2C(/C=C(\\Cl)C(F)(F)F)C2(C)C)c(F)c1F", "note": "(stereo not given)", "outcome": "inactive"}
{"smiles": "CO/C=C(/C(=O)OC)c1ccccc1Oc1cc(Oc2ccccc2C#N)ncn1", "outcome": "inactive"}
{"smiles": "C=CC1(C)OC(=O)N(c2cc(Cl)cc(Cl)c2)C1=O", "note": "(stereo not given)", "outcome": "inactive"}
{"smiles": "CCCCNC(=O)OCC#CI", "outcome": "inactive"}
{"smiles": "COC(=O)c1ccccc1C(=O)OC", "outcome": "inactive"}
{"smiles": "COC(=O)N(OC)c1ccccc1COc1ccn(-c2ccc(Cl)cc2)n1", "AC50": "20 µM (active)"}
{"smiles": "CCCCC(CC)COC(=O)c1ccccc1C(=O)OCC(CC)CCCC", "note": "(stereo not given)", "outcome": "inactive"}
{"smiles": "CCc1nn(C)c(C(=O)NCc2ccc(C(C)(C)C)cc2)c1Cl", "AC50": "26.2 µM (active)"}
{"smiles": "Cc1cc(Cl)ccc1OCC(=O)O", "outcome": "inactive"}
{"smiles": "CCNc1nc(Cl)nc(NCC)n1", "outcome": "inactive"}
{"smiles": "COC(=O)C=C(C)OP(=O)(OC)OC", "outcome": "inactive"}
{"smiles": "CN(C)C(=S)SSC(=S)N(C)C", "outcome": "inactive"}
{"smiles": "O=C(O)c1nc(Cl)ccc1Cl", "outcome": "inactive"}
{"smiles": "COP(=S)(OC)Oc1nc(Cl)c(Cl)cc1Cl", "outcome": "inactive"}
{"smiles": "COP(N)(=O)SC", "note": "(stereo not given)", "outcome": "inactive"}
{"smiles": "N#Cc1cc(Br)c(O)c(Br)c1", "outcome": "inactive"}
{"smiles": "O=C(Nc1ccccc1)Nc1ccnc(Cl)c1", "outcome": "inactive"}
{"smiles": "Oc1ccccc1-c1ccccc1", "outcome": "inactive"}
{"smiles": "COC(=O)C(C)Oc1ccc(Oc2ccc(Cl)cc2Cl)cc1", "note": "(stereo not given)", "outcome": "inactive"}
{"smiles": "CC1COC(Cn2cncn2)(c2ccc(Oc3ccc(Cl)cc3)cc2Cl)O1", "note": "(stereo not given)", "outcome": "inactive"}
{"smiles": "C=CCC1=C(C)[C@@H](OC(=O)[C@@H]2[C@@H](C=C(C)C)C2(C)C)CC1=O", "outcome": "inactive"}
{"smiles": "N#CC(CCc1ccc(Cl)cc1)(Cn1cncn1)c1ccccc1", "note": "(stereo not given)", "outcome": "inactive"}
